Measured values published in PubChem BioAssay AID1159580 (chemical genetic matrix, 2015).
Hit rate of the full screen: of about 5,500 compounds, about 2,000 (36%) were called active. Another 18% or so got no clear call; they are omitted. No stated cut-off is given here; in the data, active means normalized growth mostly below about 0.91 (no sharp cut-off); inconclusive means no clear call, values can overlap the other calls; inactive means mostly above about 0.92. Some of the results follow.

Experiment: chemical genetic growth profiling, strain panel (AID 1159580);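 further: tested at 20 µM; growth read once vehicle control cultures reached saturation at 30 °C; 1 = growth at the plate median or of vehicle wells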
Conditions: S. cerevisiae deletion strains, growth OD

Measured: normalized growth

CCC(CCC(C)C1CCC2C3CC=C4C[C@@H](OC(C)=O)CC[C@]4(C)C3CC[C@]12C)C(C)C (stereo partly drawn)
inactive: locus YBR021W, strain FUR4, stronger effect = lower value 0.996 | locus YBR229C, strain ROT2, stronger effect = lower value 0.99 | locus YCL029C, strain bik1, stronger effect = lower value 0.996 | locus YDL035C, strain GPR1, stronger effect = lower value 1.04 | locus YDL074C, strain BRE1, stronger effect = lower value 1.07 | locus YDL101C, strain DUN1, stronger effect = lower value 0.979 | locus YDL134C, strain PPH21, stronger effect = lower value 1.01 | locus YDL185W, strain tfp1, stronger effect = lower value 0.974 | locus YDL192W, strain arf1, stronger effect = lower value 1 | locus YDR101C, strain arx1, stronger effect = lower value 1.02 | locus YDR162C, strain NBP2, stronger effect = lower value 1 | locus YDR318W, strain mcm21, stronger effect = lower value 0.976 | locus YDR388W, stronger effect = lower value 0.963 | locus YDR502C, strain sam2, stronger effect = lower value 0.968 | locus YEL061C, strain CIN8, stronger effect = lower value 1 | locus YER110C, stronger effect = lower value 0.968 | locus YER155C, strain BEM2, stronger effect = lower value 0.981 | locus YER167W, strain BCK2, stronger effect = lower value 1.01 | locus YGL078C, strain dbp3, stronger effect = lower value 0.964 | locus YGL086W, strain mad1, stronger effect = lower value 0.992 | locus YGL248W, strain PDE1, stronger effect = lower value 0.982 | locus YGR078C, strain PAC10, stronger effect = lower value 0.989 | locus YGR135W, strain pre9, stronger effect = lower value 0.945 | locus YGR252W, strain gcn5, stronger effect = lower value 0.941 | locus YHR030C, strain SLT2, stronger effect = lower value 0.991 | locus YHR079C, strain IRE1 (second series), stronger effect = lower value 0.977 | locus YHR094C, strain hxt1, stronger effect = lower value 0.976 | locus YHR129C, strain ARP1, stronger effect = lower value 0.998 | locus YHR200W, strain rpn10, stronger effect = lower value 0.975 | locus YIL066C, strain RNR3, stronger effect = lower value 1.02 | locus YIL073C, strain SPO22, stronger effect = lower value 1.01 | locus YIL125W, strain kgd1, stronger effect = lower value 0.987 | locus YIR030C, strain dcg1, stronger effect = lower value 0.968 | locus YJL095W, strain BCK1, stronger effect = lower value 0.991 | locus YJL134W, strain LCB3, stronger effect = lower value 0.991 | locus YJL168C, strain set2, stronger effect = lower value 0.96 | locus YJL187C, strain SWE1 (second series), stronger effect = lower value 0.979 | locus YJR043C, strain POL32, stronger effect = lower value 1.05 | locus YKL009W, strain mrt4, stronger effect = lower value 1.03 | locus YKL068W, stronger effect = lower value 0.987 | locus YKL085W, strain MDH1 (second series), stronger effect = lower value 0.989 | locus YKL085W, strain MDH1, stronger effect = lower value 0.989 | locus YKL190W, strain CNB1, stronger effect = lower value 1 | locus YKR001C, strain vps1, stronger effect = lower value 0.995 | locus YLR039C, strain RIC1, stronger effect = lower value 1.07 | locus YLR058C, strain SHM2, stronger effect = lower value 1 | locus YLR102C, strain apc9, stronger effect = lower value 0.978 | locus YLR262C, strain YPT6, stronger effect = lower value 1.08 | locus YLR268W, strain sec22, stronger effect = lower value 1.02 | locus YLR330W, strain CHS5, stronger effect = lower value 0.993 | locus YLR342W, strain FKS1 (second series), stronger effect = lower value 1.09 | locus YLR371W, strain rom2, stronger effect = lower value 0.993 | locus YLR418C, strain cdc73, stronger effect = lower value 0.959 | locus YML016C, strain PPZ1, stronger effect = lower value 1.01 | locus YML032C, strain rad52, stronger effect = lower value 1.01 | locus YML124C, strain tub3, stronger effect = lower value 0.98 | locus YMR078C, strain ctf18, stronger effect = lower value 0.962 | locus YMR223W, strain ubp8, stronger effect = lower value 0.992 | locus YMR307W, strain GAS1, stronger effect = lower value 1.06 | locus YNL067W, strain RPL9B, stronger effect = lower value 0.974 | locus YNL128W, strain TEP1, stronger effect = lower value 1.01 | locus YNL233W, strain BNI4, stronger effect = lower value 0.98 | locus YNL250W, strain rad50, stronger effect = lower value 0.947 | locus YNL271C, strain bni1, stronger effect = lower value 0.957 | locus YNL298W, strain CLA4, stronger effect = lower value 0.997 | locus YNL307C, strain MCK1, stronger effect = lower value 0.975 | locus YNR052C, strain pop2, stronger effect = lower value 0.961 | locus YOL006C, strain TOP1, stronger effect = lower value 1.2 | locus YOL012C, strain htz1 1.41 | locus YOL147C, strain pex11, stronger effect = lower value 0.989 | locus YOR061W, strain CKA2, stronger effect = lower value 1.01 | locus YOR069W, strain VPS5, stronger effect = lower value 0.99 | locus YOR136W, strain idh2, stronger effect = lower value 0.975 | locus YOR144C, strain elg1, stronger effect = lower value 0.97 | locus YOR184W, strain ser1, stronger effect = lower value 1.04 | locus YOR316C, strain cot1, stronger effect = lower value 0.978 | locus YPL055C, strain LGE1, stronger effect = lower value 1.03 | locus YPL241C, strain CIN2, stronger effect = lower value 0.984 | locus YPR119W, strain clb2, stronger effect = lower value 0.971 | locus YPR141C, strain kar3, stronger effect = lower value 0.975 | locus YPR163C, strain tif3, stronger effect = lower value 0.982 | locus YPR167C, strain met16, stronger effect = lower value 0.967 | strain wtn01, stronger effect = lower value 1.01
